This is an account of results in the supplement of paper PMC13380429.

The subject of assay [1] is Vero E6 infected with SARS-CoV-2. As to the kind of experiment: morphology score (similarity to uninfected cells); higher = more like uninfected cells. The settings on record: 24 h.
The test system is the same in assay [2]. Put plainly: SARS-CoV-2 infection rate relative to infected DMSO; higher = more infection, active = 60 or less. The settings on record: 24 h.

Turning to `CN1CCC(COc2cnc(-c3cccc(Cn4nc(-c5cccc(C#N)c5)ccc4=O)c3)nc2)CC1` (10 µM), the morphology score in assay [1] is 0.207. Further, in assay [2], the SARS-CoV-2 infection rate was 100% (inactive).

For `COc1ccc(S(=O)(=O)Nc2nc(-c3cccc([N+](=O)[O-])c3)cs2)cc1OC` (10 µM), in assay [1], the morphology score was -0.00369. For the same compound, the SARS-CoV-2 infection rate in assay [2] is 107% (inactive).

As to `CCOC(=O)[C@@H](C)Oc1cccc2c(=O)n(CC(=O)Nc3ccc4c(c3)OCCO4)ccc12` (10 µM), in assay [1], the morphology score was -0.204. The SARS-CoV-2 infection rate in assay [2] was 108% (inactive).

With `Cn1ncc2c(N3CCOCC3)nc(-c3cccc(O)c3)nc21` (10 µM), the morphology score in assay [1] was -0.103. In addition, in assay [2], the SARS-CoV-2 infection rate was 114% (inactive).

The compound `CN(C)c1ccc(-c2nc3c(N4CCN(CC(=O)Nc5nccs5)CC4)c(Cl)cnc3[nH]2)cc1` (10 µM) had a morphology score in assay [1] of 0.47. The SARS-CoV-2 infection rate in assay [2] was 74.5% (inactive).

`CN(CCOP(=O)(O)O)C(=N)N` [creatinol-phosphate] (10 µM) showed a morphology score in assay [1] of 0.077. In assay [2], the SARS-CoV-2 infection rate is 95.5% (inactive).

Regarding `CC[C@@H](CO)NCCN[C@@H](CC)CO` [ethambutol] (10 µM), the morphology score in assay [1] is -0.117. The SARS-CoV-2 infection rate in assay [2] was 109% (inactive).

In the case of `N=C(N)c1ccc(/C=C/c2ccc(C(=N)N)cc2O)cc1` [hydroxystilbamidine] (10 µM), the morphology score in assay [1] was found to be 0.115. In addition, the SARS-CoV-2 infection rate in assay [2] was 109% (inactive).

In assay [1], `CCN(CC)CCOC(=O)C(c1ccccc1)C1CCCCC1` (stereo not given) [drofenine] (10 µM) had a morphology score of 0.275. The SARS-CoV-2 infection rate in assay [2] was 99.5% (inactive).

In assay [1], `CC[C@H]1[C@@H](O)[C@@H]2[C@H](CC[C@]3(C)[C@@H]([C@H](C)CCC(=O)O)CC[C@@H]23)[C@@]2(C)CC[C@@H](O)C[C@@H]12` [obeticholic-acid] (10 µM) had a morphology score of 0.174. Also, the SARS-CoV-2 infection rate in assay [2] was 101% (inactive).

`CCC1(CC)C(=O)NC(=O)N(C)C1=O` [metharbital] (10 µM) returned a morphology score in assay [1] of 0.221. In addition, the SARS-CoV-2 infection rate in assay [2] is 91.5% (inactive).

The compound `Cc1cccc(Oc2cnc(=O)[nH]c2)c1` [tolimidone] (10 µM) showed a morphology score in assay [1] of 0.147. The SARS-CoV-2 infection rate in assay [2] is 106% (inactive).

`O=[N+]([O-])c1cc([N+](=O)[O-])c(/C=C/c2ccc(Cl)c(Cl)c2)cc1/C=C/c1ccc(Cl)c(Cl)c1` (10 µM) showed a morphology score in assay [1] of 0.192. Besides, the SARS-CoV-2 infection rate in assay [2] is 97.5% (inactive).

In assay [1], `O=[N+]([O-])c1cccc2c(Br)n[nH]c12` [3-bromo-7-nitroindazole] (10 µM) returned a morphology score of 0.0979. The SARS-CoV-2 infection rate in assay [2] is 110% (inactive).

In assay [1], `CC(C)(C)C(=O)CN1C(=O)[C@H](NC(=O)Nc2cccc(C(=O)O)c2)CN(C2CCCCC2)c2ccccc21` [nastorazepide] (10 µM) displayed a morphology score of -0.0136. Further, the SARS-CoV-2 infection rate in assay [2] was 104% (inactive).

For the compound `CN1[C@@H]2CC[C@H]1C[C@@H](OC(c1ccccc1)c1ccccc1)C2` [benztropine-mesylate] (10 µM), in assay [1], the morphology score was 0.481. For the same compound, the SARS-CoV-2 infection rate in assay [2] is 84.5% (inactive).

Take `NS(=O)(=O)c1cc(C2(O)NC(=O)c3ccccc32)ccc1Cl` (stereo not given) [chlorthalidone] (10 µM): the morphology score in assay [1] was 0.13. Further, the SARS-CoV-2 infection rate in assay [2] is 78.5% (inactive).

`CC(=O)O[C@H]1C[C@@]2(C)[C@@H](C[C@@H](O)[C@H]3[C@@]4(C)CC[C@@H](O)[C@@H](C)[C@@H]4CC[C@@]32C)/C1=C(\CCC=C(C)C)C(=O)O` [fusidic-acid] (10 µM) returned a morphology score in assay [1] of 0.063. Also, the SARS-CoV-2 infection rate in assay [2] was 98% (inactive).

As to `NC[C@@H]1CC[C@@H](N)[C@@H](O[C@H]2[C@H](O)[C@@H](O[C@H]3O[C@H](CO)[C@@H](O)[C@H](N)[C@H]3O)[C@H](N)C[C@@H]2N)O1` [dibekacin] (10 µM), in assay [1], the morphology score was 0.0218. Also, in assay [2], the SARS-CoV-2 infection rate is 103% (inactive).

In the case of `C=C1/C(=C\C=C2/CCC[C@]3(C)[C@@H]([C@H](C)/C=C/[C@@H](O)C4CC4)CC[C@@H]23)C[C@@H](O)C[C@@H]1O` [calcipotriol] (10 µM), the morphology score in assay [1] was -0.273. In addition, in assay [2], the SARS-CoV-2 infection rate was 103% (inactive).

Regarding `CC(C)Cc1ccc([C@@H](C)C(=O)NS(C)(=O)=O)cc1` [reparixin] (10 µM), the morphology score in assay [1] is 0.135. The SARS-CoV-2 infection rate in assay [2] was 100% (inactive).

With `NCC(O)c1ccc(O)cc1` (stereo not given) [octopamine] (10 µM), the morphology score in assay [1] is -0.0363. Also, the SARS-CoV-2 infection rate in assay [2] is 114% (inactive).

The compound `COc1c(C)c(C(=O)c2ccc(N)c(C(=O)O)c2)n2ccccc12` (10 µM) displayed a morphology score in assay [1] of 0.0882. In addition, the SARS-CoV-2 infection rate in assay [2] was 105% (inactive).

In turn, `CCCN(C/C=C/I)[C@H]1CCc2ccc(O)cc2C1` [7-hydroxy-PIPAT] (10 µM) came in with a morphology score in assay [1] of -0.0984. Also, the SARS-CoV-2 infection rate in assay [2] is 118% (inactive).

In assay [1], `Cc1nc2c(c(=O)[nH]1)CSCC2` (10 µM) registered a morphology score of 0.0297. Moreover, the SARS-CoV-2 infection rate in assay [2] was 114% (inactive).

In turn, `Cc1cc(Nc2cc(C)c(C#N)c(N[C@@H](C)CCCC(C)(C)O)n2)n[nH]1` (10 µM) returned a morphology score in assay [1] of -0.0857. In addition, in assay [2], the SARS-CoV-2 infection rate was 113% (inactive).

In assay [1], `O=C(CCCCCCNC(=O)c1cnc(N(c2ccccc2)c2ccccc2)nc1)NO` (0.833333 µM) registered a morphology score of -0.13. Further, in assay [2], the SARS-CoV-2 infection rate was 106% (inactive).

Regarding `CC(=O)OC[C@H]1O[C@@H](n2ccc(=O)[nH]c2=O)[C@H](OC(C)=O)[C@@H]1OC(C)=O` [uridine-triacetate] (10 µM), the morphology score in assay [1] was -0.0249. For the same compound, in assay [2], the SARS-CoV-2 infection rate was 112% (inactive).

Take `Cc1nc(Nc2ccc(F)cc2)nc(N2CCc3ccccc3C2C)c1C` (stereo not given) [revaprazan] (10 µM): the morphology score in assay [1] stood at 0.59. Further, the SARS-CoV-2 infection rate in assay [2] is 42.5% (active).

On to `C#Cc1cccc(Nc2ncnc3cc(OC)c(OCCCCCCC(=O)NO)cc23)c1` (0.833333 µM), for which, in assay [1], the morphology score is -0.262. In addition, in assay [2], the SARS-CoV-2 infection rate was 122% (inactive).
